From publication PMC5540273 (PLoS ONE, 2017)

What was measured:
Details in all cases: concentration: 1 μM, replicates: in singlicate; n = 1
[1] = tested on: RPS6KA5(Kin.Dom.2-C-terminal)
[2] = tested on: T1, RSK1(Kin.Dom.1-N-terminal)
T1 construct: gene RPS6KA1

[3] = tested on: T2, RSK1(Kin.Dom.2-C-terminal)
T2 construct: gene RPS6KA1

[4] = tested on: T3, RSK2(Kin.Dom.1-N-terminal)
T3 construct: gene RPS6KA3

[5] = tested on: T4, RSK2(Kin.Dom.2-C-terminal)
T4 construct: gene RPS6KA3

[6] = tested on: T5, RSK3(Kin.Dom.1-N-terminal)
T5 construct: gene RPS6KA2

[7] = tested on: T6, RSK3(Kin.Dom.2-C-terminal)
T6 construct: gene RPS6KA2

[8] = tested on: T7, RSK4(Kin.Dom.1-N-terminal)
T7 construct: gene RPS6KA6

[9] = tested on: T8, RSK4(Kin.Dom.2-C-terminal)
T8 construct: gene RPS6KA6

S6K1 = tested on: S6K1
SBK1 = tested on: SBK1
SGK2 = tested on: SGK2
SGK3 = tested on: SGK3
SGK = tested on: SGK
SIK2 = tested on: SIK2
SIK = tested on: SIK
SLK = tested on: SLK
SNARK = tested on: T9, SNARK
T9 construct: gene NUAK2

SNRK = tested on: SNRK
SRC = tested on: SRC
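Further: KINOMEscan kinase panel screen.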

SMILES	%Inh [1] [%]	%Inh [2] [%]	%Inh [3] [%]	%Inh [4] [%]	%Inh [5] [%]	%Inh [6] [%]	%Inh [7] [%]	%Inh [8] [%]	%Inh [9] [%]	%Inh (S6K1) [%]	%Inh (SBK1) [%]	%Inh (SGK2) [%]	%Inh (SGK3) [%]	%Inh (SGK) [%]	%Inh (SIK2) [%]	%Inh (SIK) [%]	%Inh (SLK) [%]	%Inh (SNARK) [%]	%Inh (SNRK) [%]	%Inh (SRC) [%]
CS(=O)(=O)CCNCc1nc(-c2ccc3ncnc(Nc4ccc(OCc5cccc(F)c5)c(Cl)c4)c3c2)cs1.Cl [GW583340]	9	22	10	0	0	0	11	0	25	6	0	0	0	0	0	0	20	0	0	0
CNc1nccc(-c2c(-c3ccc(F)cc3)ncn2CCCN2CCOCC2)n1 [SB-222516]	17	5	0	9	55	3	0	7	87	2	0	15	44	10	0	12	5	24	18	0
COc1ccc(Nc2nccc(N3CCC(NC(=O)c4cccc(NC(C)=O)c4)C3)n2)cc1 (stereo not drawn) [GSK1379732]	20	0	0	0	16	23	6	0	27	0	21	3	3	15	0	0	6	3	0	0
Cl.Cl.c1ccc(-c2cc3ccncc3cc2OC2CCNCC2)cc1 [GSK1122999]	8	22	21	9	55	0	6	0	30	7	12	7	11	0	0	0	40	23	14	0
COc1ccc(-c2oc3ncnc(N)c3c2-c2ccc(OC)cc2)cc1 [SB-589132]	0	29	30	9	30	5	0	0	69	16	0	5	0	9	2	1	20	0	0	40
CC(C)(C)c1ccc(-n2cnc3c(N)ncnc32)cc1 [SKF-97263]	0	0	16	0	28	8	0	15	0	10	11	0	15	2	7	0	13	18	0	1
c1ccc(-c2ccc3c(-c4ccnc(Nc5ccc6c(c5)OCCO6)n4)cnn3n2)cc1 [GW818941]	7	0	2	0	23	0	3	0	4	3	7	0	8	12	10	3	20	4	0	0
Cc1ccc(NC(=O)c2cccc(C#N)c2)cc1-c1ccc(C(=O)Nc2ccncc2)cc1 [GSK1398463]	1	24	0	0	6	9	0	0	1	11	0	10	2	0	15	0	0	0	17	26
Cc1ccc(C)c(NC(=O)NCCNc2ccnc(Nc3ccc(F)cc3)n2)c1 [GSK1379878]	5	0	0	0	0	0	0	0	0	0	0	0	0	0	0	0	0	0	0	0
CC(=O)Nc1n[nH]c2ncc(-c3ccccc3)cc12 [SB-548492]	0	1	100	20	0	41	0	36	12	50	4	9	14	20	12	14	20	3	1	0
Cl.c1ccc(Cn2ccc3cc(Nc4ncnc5ccccc45)ccc32)cc1 [GW275568]	39	41	23	0	34	2	4	0	26	0	0	0	46	0	2	0	32	35	14	4
Clc1ccc(-c2cc(-c3c[nH]nc3-c3ccccn3)ccn2)cc1 [GW681251]	0	6	13	0	21	0	0	0	44	0	4	0	6	0	0	0	10	0	0	0
C[C@H]1CC[C@@H](C(=O)Nc2ccccc2)CN1c1cc(-c2ccc3c(N)n[nH]c3c2)nc(N)n1 [GSK2283293]	0	18	8	0	21	0	9	0	23	0	9	0	7	0	0	0	0	7	0	0
CCn1c(-c2ccncc2)nc2cnccc21 [SB-735216]	0	19	16	19	34	8	40	14	39	32	20	19	28	5	0	19	8	21	17	0
Cn1ccc2ncnc(Oc3ccc(NC(=O)Nc4cccnc4)c(Cl)c3)c21	13	0	41	1	0	0	17	0	3	0	0	8	0	3	0	19	9	0	0	16
Cc1cccc(-c2nc(Nc3ccc4[nH]nnc4c3)c3ccccc3n2)n1 [GW867587]	0	0	16	12	0	0	12	0	0	0	0	0	0	0	0	0	0	0	0	26
Nc1nccc2scc(-c3ccc4c(c3)CCN4C(=O)Cc3cc(F)ccc3F)c12 [GSK2587663]	0	12	15	3	7	29	0	0	13	0	11	0	0	0	0	0	13	0	8	0
FC(F)(F)c1cc(Nc2nccc(-c3c(-c4ccc(Cl)cc4)nn4ncccc34)n2)ccc1Cl [GW829351]	0	0	28	11	0	0	0	0	45	0	0	0	0	0	0	0	0	0	0	0
Fc1cccc(COc2ccc(Nc3ncnc4sc(-c5ccc[nH]5)cc34)cc2Cl)c1 [GW707818]	20	25	8	0	0	0	5	0	5	0	0	0	19	0	0	0	24	15	1	0
O=C(Nc1ccccc1)Nc1ccc(Oc2ccc3nccn3n2)cc1	19	5	0	0	0	6	0	0	0	0	0	0	3	0	0	0	20	0	0	0
Clc1cc(Nc2ncnc3cc[nH]c23)ccc1OCc1ccccn1	1	0	28	10	0	26	20	2	28	29	41	24	28	31	8	16	21	27	26	15
